From the supplement of paper PMC7156485
“And” between values parts separate entries of the source, which are not always exact repeats. Equal values may be shown once. ± gives the standard deviation of the averaged measurements.

Legend:
Details in all cases: concentration: 10 µM; 24 h
HCC1569 [1] = experiment: cell number relative to DMSO (% of DMSO); higher = more cells (less growth inhibition / toxicity)
Summary of the method: (§1)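 H1.0 nuclear intensity or cell number is stated as percent of the plate control, based on the median of replicates, and HCC1569 values were smoothed for positional effects. These came from HCC1569 and TDF cells treated with compounds at 10 µM for 24 h at 37 °C in triplicate, then fixed in 3.7% formaldehyde and stained with a rabbit anti-H1.0 antibody, an AlexaFluor 647 secondary and DAPI.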

TDF [2] = experiment: as above
Summary of the method: as §1

TDF [3] = experiment: H1.0 immunofluorescence intensity relative to DMSO (% of DMSO); higher = stronger H1.0 induction, active = 120 or more
Summary of the method: as §1

HCC1569 [4] = experiment: H1.0 immunofluorescence intensity relative to DMSO (% of DMSO); higher = stronger H1.0 induction, active = 140 or more
Summary of the method: as §1
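Throughout, for H1.0 immunofluorescence intensity relative to DMSO: TDF is a line of transformed human dermal fibroblasts of mesenchymal origin.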
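Throughout, for cell number relative to DMSO: TDF denotes transformed human dermal fibroblasts of mesenchymal origin.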

| Compound | cell number (HCC1569 [1]) | cell number (TDF [2]) | H1.0 immunofluorescence intensity (TDF [3]) | H1.0 immunofluorescence intensity (HCC1569 [4]) |
| --- | --- | --- | --- | --- |
| COC(=O)C1C(O)CCC2CN3CCc4c([nH]c5ccccc45)C3CC21.Cl (stereo unspecified) | 102 ± 5.1 | 107 ± 3.6 | 91.2 (inactive) | 100 (inactive) |
| C[n+]1cc2c3c(ccc2c2ccc4cc5c(cc4c21)OCO5)OCO3 [Sanguinarine] | 93.5 | 93.6 | 98.2 (inactive) | 114 (inactive) |
| CC(C)=CCC(O)C1=CC(=O)c2c(O)ccc(O)c2C1=O (stereo unspecified) [Shikonin] | 27 | 38.8 | 119 (inactive) | 111 (inactive) |
| C[C@H](c1ccc(F)cc1CCCC(=O)O)N(c1cc(F)ccc1F)S(=O)(=O)c1ccc(Cl)cc1 | 99.7 | 90.2 | 94.6 (inactive) | 111 (inactive) |
| Cc1cc(O)c2c(c1)C(=O)c1cc(O)cc(O)c1C2=O [Emodin] | 98.4 ± 1.2 | 96.8 ± 5.4 | 98.6 (inactive) | 89.8 (inactive) |
| COc1cc(/C=C/C(=O)O)ccc1O [Ferulic acid] | 102 | 97.3 | 101 (inactive) | 92.2 (inactive) |
| CN1CCC(=C2c3ccccc3CC(=O)c3sccc32)CC1 [Ketotifen] | 104 | 102 | 97.6 (inactive) | 124 (inactive) |
| O=c1[nH][nH]c2nnc(-c3c(-c4ccccc4)nn4ccccc34)cc12 [ERK Inhibitor II,                   Negative control] | 98.3 | 98.8 | 95.5 (inactive) | 122 (inactive) |
| CCCCCCCC/C=C\CCCCCCC(O)C(=O)O (stereo unspecified) [(9Z)-2-hydroxy-9-octadecenoic acid] | 100 | 88.9 | 102 (inactive) | 91.2 (inactive) |
| CC(C)NCC(O)c1ccc(NS(C)(=O)=O)cc1.Cl (racemic) | 108 | 100 | 92.6 (inactive) | 99.1 (inactive) |
| O=C1CC(c2ccc(O)c(O)c2)Oc2cc(OC3OC(CO)C(O)C(O)C3O)cc(O)c21 (stereo unspecified) [Eriodictyol-7-O-glucoside] | 101 | 94.3 | 97.7 (inactive) | 89.3 (inactive) |
| CCCCCCCCCCCCCCCC(O)C(CO)NC(C)=O (stereo unspecified) [C2 Dihydroceramide] | 104 | 114 | 99.1 (inactive) | 97 (inactive) |
| CCCCCCCCCCCCCCCC(O)C(CO)NC(=O)CCCCCCC (stereo unspecified) [C8 Dihydroceramide] | 100 | 104 | 97.1 (inactive) | 108 (inactive) |
| C=CC1(C)CCC2C(=CCC3C(C)(C(=O)O)CCCC23C)C1 (stereo not drawn) [(4alpha,13alpha)-pimara-7,15-dien-18-oic acid] | 102 | 101 | 99 (inactive) | 86.6 (inactive) |
| CCOC(=O)C1=C(C)NC(C)=C(C(=O)OCC)C1c1ccccc1C=CC(=O)OC(C)(C)C [Lacidipine] | 93.2 | 93.4 | 98.1 (inactive) | 125 (inactive) |
| N[C@@H](Cc1c[nH]c2ccccc12)C(=O)O [L-Tryptophan] | 101 | 103 | 96.6 (inactive) | 108 (inactive) |
| CN(C)C(N)=NCCCC(N)C(=O)O.Cl (stereo unspecified) [N^G,N^G-Dimethylarginine hydrochloride] | 104 | 96.5 | 91.6 (inactive) | 94.5 (inactive) |
| CC1OC(Oc2c(-c3ccc(O)c(O)c3)oc3cc(O)cc(O)c3c2=O)C(O)C(O)C1O (stereo unspecified) [Quercitrin] | 97.5 | 106 | 101 (inactive) | 99.1 (inactive) |
| COc1ccccc1N1CCN(CCN2C(=O)CC3(CCCC3)CC2=O)CC1.Cl.Cl [BMY 7378 dihydrochloride] | 98.3 | 98.9 | 90.3 (inactive) | 89.9 (inactive) |
| COC(=O)Nc1nc2ccc(S(=O)c3ccccc3)cc2[nH]1 (stereo unspecified) [Oxfendazole] | 100 | 68.2 | 108 (inactive) | 124 (inactive) |
| CCCCCCCCCCCCCCCC(O)C(N)CO (racemic) [DL-Dihydrosphingosine] | 103 | 101 | 96.2 (inactive) | 100 (inactive) |
| O=C(O)c1ccc(-c2c[nH]c3ncc(-c4ccccc4)cc23)cc1C1CCCC1 | 71.1 and 70.9 | 69.4 and 71.3 | 95.6 (inactive) and 106 (inactive) | 152 (active) and 146 (active) |
| CNCC(O)c1ccc(O)c(O)c1.O=C(O)C(O)C(O)C(=O)O (single isomer, unassigned; (-)) [(-)-Epinephrine bitartrate] | 100 | 107 | 90.8 (inactive) | 82.3 (inactive) |
| CCCCCCCCCCCCCCCC(=O)OCC(COP(=O)(O)O)OC(=O)CCCCCCCCCCCCCCC (stereo unspecified) [Dipalmitoylphosphatidic acid] | 94.8 | 107 | 89.8 (inactive) | 107 (inactive) |
| Fc1ccc(-c2c3cccc(C(F)(F)F)c3nn2Cc2ccc(F)cc2Cl)cc1 | 100 | 95.3 | 92.3 (inactive) | 102 (inactive) |

| Compound | cell number (HCC1569 [1]) | cell number (TDF [2]) | H1.0 immunofluorescence intensity (TDF [3]) | H1.0 immunofluorescence intensity (HCC1569 [4]) |
| --- | --- | --- | --- | --- |
| Cc1ncc([N+](=O)[O-])n1CC(C)O (stereo unspecified) [Secnidazole] | 102 | 96.6 | 93.5 (inactive) | 107 (inactive) |
| COc1cc(Br)c(Nc2nc(-c3c(C)nc4ncccn34)cs2)c(Br)c1 | 61.1 | 53.8 | 108 (inactive) | 199 (active) |
| O=C([O-])c1cc2cc(Cc3cccnc3)ccc2o1.[Na+] [Furegrelate sodium] | 102 | 102 | 88.5 (inactive) | 93.7 (inactive) |
| Nc1nccc2c1ncn2C1OC(CO)C(O)C1O (stereo unspecified) [3-deazaadenosine] | 97 | 88.2 | 93.7 (inactive) | 88.8 (inactive) |
| Cl.NC(N)=NC(=O)Cc1c(Cl)cccc1Cl [Guanfacine.HCl] | 101 | 82.4 | 102 (inactive) | 107 (inactive) |
| CNC1C(O)C(NC)C2OC3(O)C(=O)CC(C)OC3OC2C1O (stereo unspecified) [Spectinomycin] | 104 | 98 | 97 (inactive) | 87 (inactive) |
| NC(CC(=O)[O-])C(=O)O.NC(CC(=O)[O-])C(=O)O.[Mg+2] [magnesium bis[(3S)-3-amino-3-carboxypropanoate]] | 101 | 102 | 94.5 (inactive) | 109 (inactive) |
| CCC(=O)N1CCN(C(=O)c2ccccc2)CC1 | 106 | 111 | 94.2 (inactive) | 89.3 (inactive) |
| CCC1(c2ccccc2)C(=O)NCNC1=O [Primidone] | 102 | 97.2 | 98 (inactive) | 102 (inactive) |
| CNCC(O)c1cccc(O)c1.Cl (stereo unspecified) [Phenylephrine hydrochloride] | 107 | 101 | 97.5 (inactive) | 94.3 (inactive) |
| C=C1C(=CC=C2CCCC3(C)C2CCC3C(C)CCCC(C)(C)O)CC(O)CC1O (stereo unspecified) [1,25-Dihydroxyvitamin D3] | 104 | 106 | 95.2 (inactive) | 98.6 (inactive) |
| N=C1SC(=Cc2ccc(-c3ccc4c(c3)C(=O)NC4=O)o2)C(=O)N1c1ccc(Br)cc1 [Bioymifi] | 94.2 | 67.9 | 96.5 (inactive) | 277 (active) |
| Cn1nnc2c(C(N)=O)ncn2c1=O [Temozolomide] | 105 | 91.4 | 105 (inactive) | 101 (inactive) |
| CC(=O)ONC1=c2ccccc2=NC1=C1C(=O)Nc2cc(Br)ccc21 | 55.8 | 51.1 | 116 (inactive) | 188 (active) |
| CNC(CC(C)C)C(=O)NC1C(=O)NC(CC(N)=O)C(=O)NC2C(=O)NC3C(=O)NC(C(=O)NC(C(=O)O)c4cc(O)cc(O)c4-c4cc3ccc4O)C(O)c3ccc(c(Cl)c3)Oc3cc2cc(c3OC2OC(CO)C(O)C(O)C2OC2CC(C)(N)C(O)C(C)O2)Oc2ccc(cc2Cl)C1O.Cl (stereo unspecified) [Vancomycin hydrochloride from Streptomyces orientalis] | 99.6 | 108 | 90.4 (inactive) | 101 (inactive) |
| CNc1cc2c(Nc3cccc(Br)c3)ncnc2cn1 | 87.2 | 95.7 | 91.3 (inactive) | 135 (inactive) |
| CC(=O)NCCc1ccc(O)c(O)c1 [N-Acetyldopamine monohydrate] | 101 | 111 | 96.7 (inactive) | 91.4 (inactive) |
| NC(=O)c1cccc(-c2cc(Nc3ccc(OC(F)(F)F)cc3)ncn2)c1 [Bcr-abl Inhibitor] | 89.5 | 92.8 | 98.5 (inactive) | 124 (inactive) |
| CC1c2cccc(O)c2C(O)=C2C(=O)C3(O)C(O)=C(C(N)=O)C(=O)C(N(C)C)C3C(O)C21.Cl (stereo unspecified) [Doxycycline hydrochloride] | 96.5 | 107 | 96.9 (inactive) | 105 (inactive) |
| Cc1ccc(CN2C(=O)S/C(=C\c3ccc(Cl)cc3)C2=O)cc1 | 99.6 | 117 | 98.2 (inactive) | 97.2 (inactive) |
| CC(C)C[C@@H](C(=O)O)c1cc(-c2ccc(C(F)(F)F)cc2)cc(-c2ccc(C(F)(F)F)cc2)c1 | 98.7 | 92.4 | 93.7 (inactive) | 115 (inactive) |
| OCC1OC(OC2OC=CC3C(O)C4OC4(CO)C23)C(O)C(O)C1O (stereo unspecified) [Catalpol] | 105 | 106 | 96.6 (inactive) | 89.4 (inactive) |
| CC(=O)NC(CSCC=C(C)CCC=C(C)CCC=C(C)CCC=C(C)C)C(=O)O (stereo unspecified) | 102 | 98.3 | 105 (inactive) | 95.9 (inactive) |
| COc1ccccc1O [Guaiacol] | 103 | 107 | 92.7 (inactive) | 107 (inactive) |
